The results in this text go back to the supplement of paper PMC6331611.

Several values for one entry are separate records, joined by “and”; a condition that tells them apart may be missing. Equal values may be shown once. ± gives the standard deviation of the averaged measurements. The full ranking holds about 1,600 compounds; the median of “normalized intracellular growth (luminescence, IQM-normalized) in RAW264.7 macrophages” is about 1, and the lowest 2% start at about 0.43. Only a selection was taken, and the lowest values are over-represented in it overall.

In the assay the test system is Salmonella enterica serovar Typhimurium SL1344. Briefly: normalized intracellular growth (luminescence, IQM-normalized) in RAW264.7 macrophages (fraction of plate interquartile mean); higher = more bacterial growth (less inhibition). As to conditions: 10 µM.

Regarding `COc1cc2c3cc1Oc1cc(ccc1O)C[C@@H]1c4c(cc(OC)c(O)c4Oc4ccc(cc4)C[C@@H]3N(C)CC2)CC[N+]1(C)C`, the normalized intracellular growth stood at 0.937 ± 0.083 (time point: T3 (3 h)) and 0.976 ± 0.16 (time point: Tfinal (~6 h)).

As for `NC(=O)c1ccc([N+](=O)[O-])cc1Cl`, the normalized intracellular growth by setting is: (time point: T3 (3 h)) 1.06 ± 0.052; (time point: Tfinal (~6 h)) 1.18 ± 0.017.

As to `CCc1cn([C@H]2C[C@H](O)[C@@H](CO)O2)c(=O)[nH]c1=O`, the normalized intracellular growth (time point: T3 (3 h)) worked out at 1.09 ± 0.034 and the normalized intracellular growth (time point: Tfinal (~6 h)) worked out at 0.868 ± 0.01.

For `O=C(O)c1ccc[n+]([O-])c1`, the normalized intracellular growth reads like this: (time point: T3 (3 h)) 0.967 ± 0.051; (time point: Tfinal (~6 h)) 1.05 ± 0.023.

Take `CC[C@H]1OC(=O)[C@H](C)[C@@H](O[C@H]2C[C@@](C)(OC)[C@@H](O)[C@H](C)O2)[C@H](C)[C@@H](O[C@@H]2O[C@H](C)C[C@H](N(C)C)[C@H]2O)[C@](C)(OC)C[C@@H](C)C(=O)[C@H](C)[C@@H](O)[C@]1(C)O`: the normalized intracellular growth was determined as 1.09 ± 0.015 (time point: T3 (3 h)) and 0.976 ± 0.071 (time point: Tfinal (~6 h)).

`O=C(NCCCN1CCOCC1)c1ccc(Cl)cc1`: the normalized intracellular growth is 1.25 ± 0.11 (time point: T3 (3 h)) and 1.35 ± 0.15 (time point: Tfinal (~6 h)).

As for `O=C(O)/C=C/C(=O)O`, the normalized intracellular growth is, setting by setting: (time point: T3 (3 h)) 1.14 ± 0.1; (time point: Tfinal (~6 h)) 1.03 ± 0.16.

Consider `C#C[C@]1(OC(C)=O)CC[C@H]2[C@@H]3CCC4=CC(=O)CC[C@@H]4[C@H]3CC[C@@]21C`, for which the normalized intracellular growth is, setting by setting: (time point: T3 (3 h)) 1.03 ± 0.046; (time point: Tfinal (~6 h)) 0.972 ± 0.043.

Turning to `Nc1ncn([C@@H]2O[C@H](CO)[C@@H](O)[C@H]2O)c(=O)n1`, the normalized intracellular growth runs as follows: (time point: T3 (3 h)) 0.951 ± 0.029; (time point: Tfinal (~6 h)) 0.154 ± 0.087.

For the molecule `C[N+]1(C)[C@@H]2CC[C@H]1C[C@@H](OC(=O)C(O)c1ccccc1)C2` (some centres undefined), the normalized intracellular growth is, setting by setting: (time point: T3 (3 h)) 0.968 ± 0.056; (time point: Tfinal (~6 h)) 1.06 ± 0.025.

Regarding `CC(C)Nc1ncccn1`, the normalized intracellular growth runs as follows: (time point: T3 (3 h)) 0.928 ± 0.053; (time point: Tfinal (~6 h)) 1.05 ± 0.2.

`CCCCC/C=C/CCC(=O)N[C@H]1[C@H](Oc2c3cc4cc2Oc2ccc(cc2Cl)[C@@H](O[C@@H]2O[C@H](CO)[C@@H](O)[C@H](O)[C@H]2NC(C)=O)[C@@H]2NC(=O)[C@H](NC(=O)[C@@H]4NC(=O)[C@H]4NC(=O)C(Cc5ccc(c(Cl)c5)O3)NC(=O)[C@H](N)c3ccc(O)c(c3)Oc3cc(O)cc4c3)c3ccc(O)c(c3)-c3c(OC4O[C@H](CO)[C@@H](O)[C@H](O)[C@@H]4O)cc(O)cc3[C@@H](C(=O)O)NC2=O)O[C@H](CO)[C@@H](O)[C@@H]1O` (some centres undefined) [TEICOPLANIN [A(2-1) shown]]: the normalized intracellular growth (time point: T3 (3 h)) is 0.955 ± 0.07 and the normalized intracellular growth (time point: Tfinal (~6 h)) came out at 1.07 ± 0.065.

In the case of `Cc1nnc(SCC2=C(C(=O)O)N3C(=O)[C@@H](NC(=O)Cn4cnnn4)[C@H]3SC2)s1`, the normalized intracellular growth amounted to 1.09 ± 0.087 (time point: T3 (3 h)) and 1.2 ± 0.074 (time point: Tfinal (~6 h)).

Regarding `CC[C@H]1OC(=O)[C@H](C)C(=O)[C@H](C)[C@@H](O[C@@H]2O[C@H](C)C[C@H](N(C)C)[C@H]2O)[C@](C)(OC)C[C@@H](C)C(=O)[C@H](C)[C@H]2N(CCCCn3cnc(-c4cccnc4)c3)C(=O)O[C@]12C`, the normalized intracellular growth reads like this: (time point: T3 (3 h)) 1.01 ± 0.086; (time point: Tfinal (~6 h)) 0.0132 ± 0.0042.

Consider `O=C1c2c(O)cc(CO)cc2C(OC2OC(CO)C(O)C(O)C2O)c2cccc(OC3OC(CO)C(O)C(O)C3O)c21` (centres undefined) [CASANTHRANOL [cascaroside A shown]], for which the normalized intracellular growth amounted to 0.997 ± 0.016 (time point: T3 (3 h)) and 0.857 ± 0.041 (time point: Tfinal (~6 h)).

For `C[C@H]1c2cccc(O)c2C(=O)C2=C(O)[C@]3(O)C(=O)C(C(N)=O)=C(O)[C@@H](N(C)C)[C@@H]3[C@@H](O)[C@@H]21`, the normalized intracellular growth was determined as 0.73 ± 0.065 (time point: T3 (3 h)) and 0.173 ± 0.025 (time point: Tfinal (~6 h)).

As for `CO/N=C(\C(=O)N[C@@H]1C(=O)N2C(C(=O)O)=C(C[N+]3(C)CCCC3)CS[C@H]12)c1csc(N)n1`, the normalized intracellular growth runs as follows: (time point: T3 (3 h)) 1.01 ± 0.054; (time point: Tfinal (~6 h)) 0.0358 ± 0.0021.

Turning to `CO/N=C1\C[C@]2(C[C@@H]3C[C@@H](C/C=C(\C)C[C@@H](C)/C=C/C=C4\CO[C@@H]5[C@H](O)C(C)=C[C@@H](C(=O)O3)[C@]45O)O2)O[C@H](/C(C)=C/C(C)C)[C@H]1C`, the normalized intracellular growth amounted to 0.979 ± 0.022 (time point: T3 (3 h)) and 0.831 ± 0.033 (time point: Tfinal (~6 h)).

For the molecule `CCCCCCCCCCOc1cc2c(O)c(C(=O)OCC)cnc2cc1OCC`, the normalized intracellular growth runs as follows: (time point: T3 (3 h)) 0.942 ± 0.08; (time point: Tfinal (~6 h)) 0.973 ± 0.13.

`O=C(O)CCC(=O)OC[C@@H](NC(=O)C(Cl)Cl)[C@H](O)c1ccc([N+](=O)[O-])cc1`: the normalized intracellular growth (time point: T3 (3 h)) amounted to 0.927 ± 0.048 and the normalized intracellular growth (time point: Tfinal (~6 h)) is 0.178 ± 0.014.

Take `CS(=O)(=O)c1ccc([C@@H](O)[C@@H](CO)NC(=O)C(Cl)Cl)cc1`: the normalized intracellular growth reads like this: (time point: T3 (3 h)) 0.925 ± 0.07; (time point: Tfinal (~6 h)) 0.767 ± 0.047.

For `CC(=O)Nc1ccc(C(=O)O)cc1`, the normalized intracellular growth by setting is: (time point: T3 (3 h)) 1.06 ± 0.055; (time point: Tfinal (~6 h)) 0.967 ± 0.1.

With `COc1cc([C@@H]2c3cc4c(cc3[C@@H](O[C@@H]3O[C@@H]5CO[C@@H](c6cccs6)O[C@H]5[C@H](O)[C@H]3O)[C@H]3COC(=O)[C@H]23)OCO4)cc(OC)c1O`, the normalized intracellular growth was found to be 1.1 ± 0.049 (time point: T3 (3 h)) and 1.016 ± 0.0097 (time point: Tfinal (~6 h)).

Take `CO[C@H]1C[C@H](O[C@@H]2/C(C)=C/C[C@@H]3C[C@@H](C[C@]4(CC[C@H](C)[C@@H](C5CCCCC5)O4)O3)OC(=O)[C@@H]3C=C(C)/C(=N/O)[C@H]4OC/C(=C\C=C\[C@@H]2C)[C@]43O)O[C@@H](C)[C@@H]1O`: the normalized intracellular growth reads like this: (time point: T3 (3 h)) 1.01 ± 0.064; (time point: Tfinal (~6 h)) 1.16 ± 0.094.

With `CCCCCCOC(=O)NC(=N)c1ccc(NCc2nc3cc(C(=O)N(CCC(=O)OCC)c4ccccn4)ccc3n2C)cc1`, the normalized intracellular growth came to 1.02 ± 0.01 (time point: T3 (3 h)) and 0.97 ± 0.034 (time point: Tfinal (~6 h)).

On to `CN(C)CC[C@@H](c1ccc(Cl)cc1)c1ccccn1`, for which the normalized intracellular growth is, setting by setting: (time point: T3 (3 h)) 1 and 1.05; (time point: Tfinal (~6 h)) 1.01 and 0.736.

On to `CC(O)(CC(=O)O)CC(=O)O`, for which the normalized intracellular growth runs as follows: (time point: T3 (3 h)) 0.971 ± 0.034; (time point: Tfinal (~6 h)) 1.02 ± 0.061.

As for `NCc1ccc(S(N)(=O)=O)cc1`, the normalized intracellular growth runs as follows: (time point: T3 (3 h)) 0.686 ± 0.071; (time point: Tfinal (~6 h)) 0.0766 ± 0.0043.

Turning to `CC(C)(C)C(=O)C(Oc1ccc(Cl)cc1)n1ccnc1` (centres undefined), the normalized intracellular growth reads like this: (time point: T3 (3 h)) 1.042 ± 0.0043; (time point: Tfinal (~6 h)) 1.12 ± 0.016.

Consider `CC/C=C\C/C=C\C/C=C\C/C=C\C/C=C\C/C=C\CCC(=O)O`, for which the normalized intracellular growth is, setting by setting: (time point: T3 (3 h)) 0.977 ± 0.069; (time point: Tfinal (~6 h)) 1.02 ± 0.09.

Take `CCCCCC(C)N` (centres undefined): the normalized intracellular growth amounted to 0.993 ± 0.077 (time point: T3 (3 h)) and 0.979 ± 0.12 (time point: Tfinal (~6 h)).

On to `CC(=O)c1ccc2c(c1)N(CCCN1CCN(CCO)CC1)c1ccccc1S2`, for which the normalized intracellular growth (time point: T3 (3 h)) was determined as 1.04 ± 0.024 and the normalized intracellular growth (time point: Tfinal (~6 h)) was 0.807 ± 0.11.
